# The source made the active and inactive calls. The calls were made as follows: active = hit-call score of the fitted dose curve at least 0.9, where 1 is the maximum; inactive = score below 0.9.
# Test: CCTE_Shafer_MEA_dev_network_spike_duration_std: CCTE's Neural Network Formation Assay for Standard Deviation of Network Spike Duration, Shafer Lab (AID 2284052);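 also: hits are decreases in network spike duration SD versus DMSO vehicle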
# Experimental: CCTE_Shafer_MEA_dev assay is conducted using Axion Biosystems 48 well microelectrode array (MEA) plates and Maestro recording system. Each well of the MEA plate contains a grid of 16 microelectrodes embedded in the culture surface. Electrically active cells, such as neurons, can be cultured over the electrodes, and electrical activity in these cells can be recorded extracellularly. The spontaneous firing of neurons is captured from each electrode on a microsecond timescale providing both temporally and spatially precise data. […] The CCTE_Shafer_MEA_dev assay uses primary cultures of rat cortical neurons. Recordings are made on days post-plating 5, 7, 9 and 12. As these cultures mature over time, neural networks develop functional activity and form cohesive networks in which electrical activity can be highly coordinated. CCTE_Shafer_MEA_dev_network_spike_duration_std is 1 of 19 assay components of the CCTE_Shafer_MEA_dev assay. It measures the standard deviation of the duration of network spikes (temporally-clustered groups of action potential firing across multiple electrodes) during a recording in a microelectrode array (MEA) using Axion Biosystems Maestro 768 channel amplifier with the AxIS adaptive spike detector. To collapse across multiple recordings made on days post-plating 5, 7, 9 and 12, the trapezoidal area-under-the-curve of the component is calculated.Data from the assay component CCTE_Shafer_MEA_dev_network_spike_duration_std was analyzed into 1 assay endpoint. This assay endpoint, CCTE_Shafer_MEA_dev_network_spike_duration_std, was analyzed in the negative analysis fitting direction relative to DMSO as the negative control and baseline of activity. Using a type of functional reporter, gain or loss-of-signal activity can be used to understand electrical activity.
# On the day prior to culture, each well was coated thoroughly with 150 uL of 0.05% polyethyleneimine (PEI, Sigma Cat P3143) in 50 mM HEPES (Sigma Cat H7523) at a pH of 8. The plate was incubated at 37C for one hour. PEI was rinsed out with 500 uL of sterile water three times. Plates were stored at 4C until the day of culture. This culture was plated at a seeding density of 1.5 x 10^5 cells/well on a 48-well MEA plate, prepared as described above. Cells were administered via a 25 uL media/laminin ([…]; Sigma Cat L2020-1MG) drop directly onto the microelectrode array, as adding the cells with the laminin results in better attachment than pre-coating with laminin. After 2 hours, an additional 475 uL of cortical media was added and the cells returned to the incubator. Exposure starts at day 0 of plating and is continued over twelve days of network development until the experiment is terminated. Cells are fed with fresh medium on DIV 5 and 9, following the recordings on those days. The entire volume of media in the well is exchanged and any vehicle or compound treatment is renewed. Complete details are found in OP-NHEERL/ISTD/SBB/TJS/2015-03-r0 (available on request, email shafer.tim@epa.gov). Measurement of the electrical activity is non-invasive, and recordings can be made from the same plate over multiple different days of the culture. In cortical neurons, this allows for the measurement of extracellular action potentials over the period during which networks form in the MEA plate.
row,SMILES,outcome
1,OCC(F)(F)C(F)(F)C(F)(F)C(F)(F)C(F)(F)C(F)(F)CO,inactive
2,C=CC(=O)OCC(F)(F)C(F)(F)C(F)(F)COC(=O)C=C,inactive
3,FC(F)(F)C(F)(F)C(F)(F)C(F)(F)C(F)(F)C(F)(F)C(F)(F)CCI,inactive
4,O=S(=O)(O)CCC(F)(F)C(F)(F)C(F)(F)C(F)(F)F,inactive
5,CCN(CCO)S(=O)(=O)C(F)(F)C(F)(F)C(F)(F)C(F)(F)C(F)(F)C(F)(F)C(F)(F)C(F)(F)F,inactive
6,OC(O)C(F)(F)C(F)(F)F,inactive
7,NC(=O)C(F)(F)C(F)(F)C(F)(F)C(F)(F)C(N)=O,inactive
8,CNS(=O)(=O)C(F)(F)C(F)(F)C(F)(F)C(F)(F)C(F)(F)C(F)(F)C(F)(F)C(F)(F)F,inactive
9,C=CC(=O)OCCC(F)(F)C(F)(F)C(F)(F)C(F)(F)F,inactive
10,NC(=O)C(F)(F)C(F)(F)C(F)(F)F,inactive
11,NC(O)(C(F)(F)F)C(F)(F)F,inactive
12,CO[Si](C)(CCC(F)(F)C(F)(F)C(F)(F)C(F)(F)C(F)(F)C(F)(F)F)OC,inactive
13,OCC(O)CC(F)(F)C(F)(F)C(F)(F)C(F)(F)F (centres undefined),inactive
14,OCCCCC(F)(F)C(F)(F)C(F)(F)C(F)(F)F,inactive
15,O=S(=O)(O)CCC(F)(F)C(F)(F)C(F)(F)C(F)(F)C(F)(F)C(F)(F)C(F)(F)C(F)(F)F,inactive
16,OCC(F)(F)C(F)(F)C(F)(F)C(F)(F)C(F)(F)C(F)(F)C(F)(F)C(F)(F)CO,inactive
17,O=C(O)C(F)(F)C(F)(F)C(F)(F)OC(F)(F)F,inactive
18,NC(=O)C(F)(F)C(F)(F)C(F)(F)C(F)F,inactive
19,OCC(F)(F)C(F)(F)C(F)(F)CO,inactive
